An excerpt weighted towards active compounds, which were near 3.4% of everything screened.
NF-kB neuron act = activators of NF-kB expression in neurons, primary screen, cell-based, HTS | actives 1.6% (n = 190,000) | fold change at 12.5 µM | AID 1239, 2008 | human neuronal cells, NF-kB reporter expression; stronger effect = higher value; in the data active = fold change above about 3.3
hcDAF12 agonist = H. contortus DAF-12 nuclear receptor activators, primary screen, cell-based, luminescence, HEK293, lit1-tk-luc reporter; activation, % at 6.8 µM; HEK293 hcDAF-12 lit1-tk-luc reporter; 0% DMSO, 100% Δ7-dafachronic acid; actives 1.4% (n = 370,000); AID 652067, 2013;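 active = activation above the mean of all tested compounds plus 3 SD, cut at about 5.5% in these data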;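 also: 100% = response to 3 µM Δ7-dafachronic acid high control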
hgDAF12 agonist = H. glycines DAF-12 receptor agonists, primary screen, cell-based, luminescence, HEK293, GAL4 fusion, UAS-luciferase. activation, % at 6.8 µM. Nuclear hormone receptor DAF-12 (Heterodera glycines), GAL4 fusion. actives 1.8% (n = 370,000). HEK293 GAL4-hgDAF12 UAS-luciferase reporter, agonist luminescence; normalized to butyrate control. AID 687014, 2013;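 active = activation above a cutoff set at the mean of all screened compounds plus 3 SD, cut at about 10% in these data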;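 also: 0% = DMSO wells and 100% = sodium butyrate wells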
ssDAF-12 act = S. stercoralis DAF-12 nuclear receptor activators, primary screen, cell-based, luminescence, HEK293, GRIP1 co-expression, lit1-tk-luc; activation, % at 6.8 µM; Nuclear hormone receptor DAF-12 (Strongyloides stercoralis); HEK293 ssDAF-12/GRIP1 lit1-tk-luc reporter; % of 3 µM dafachronic acid response; actives 1% (n = 370,000);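 active = activation above the mean over all tested compounds plus 3 SD, cut at about 0.9% in these data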;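 also: 0% = DMSO-only wells and 100% = 3 µM delta7-dafachronic acid wells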
APP 5'UTR act = activators of APP 5'UTR luciferase reporter, primary screen, SH-SY5Y cells | actives 1% (n = 190,000) | AID 1276, 2008 | SH-SY5Y APP 5'UTR luciferase reporter, luminescence; zero percent = DMSO vehicle wells | activation, % at 2 µM;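 active = activation above a set limit, based on mean plus 3 SD of controls, cut at about 140% in these data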
Numbers without * were called inactive; x = no result shown.

SMILES | NF-kB neuron act | hcDAF12 agonist | hgDAF12 agonist | ssDAF-12 act | APP 5'UTR act
Cc1cc(NC(=O)C(C)C)n(-c2nc3ccccc3s2)n1 | 1 | 6 | 3 | 0.9* | 4
CCc1nc2ccc(C(=O)Nc3ccc(Cl)c(Cl)c3)cn2c1N(C)Cc1ccc(OC)cc1 | x | 1 | 12* | 0 | x
NNC(=O)c1ccccc1OCCOc1ccccc1 | x | 3 | 0 | 2.7* | x
O=C1C2C3C=CC(C4CC34)C2C(=O)N1/N=C/c1ccc([N+](=O)[O-])s1 (centres undefined) | 1.5 | -1 | 6 | -1 | -1
COC(=O)C1CCCN(C(=O)C2CCN(S(=O)(=O)c3ccc([N+](=O)[O-])cc3)CC2)C1 (centres undefined) | x | -1 | 1 | -2 | x
O=C(O)C1CC(C(=O)O)SS1 (centres undefined) | x | 2 | 0 | 1 | x
COCCNC[C@@]12CO[C@H](c3ccc(Cl)cc3)N1[C@@H](c1ccc(Cl)cc1)SC2 | x | 1 | 0 | -2 | x
Cc1ccc(-c2csc(Cc3nc(-c4cc5ccccc5oc4=O)cs3)n2)cc1 | 0.85 | 0 | 2 | -1 | 28
COC(=O)[C@]12C[C@H](CC(=O)NCC3CCCCC3)C(=O)N(CCC3=CCCCC3)C1=C[C@H](C(C)C)O[C@@H]2C1CC1 | x | 3 | 2 | -1 | x
Cc1ccc(/C=N/NC(=O)c2csc3c2CCCC3)cc1 | 3.8* | 1 | 4 | -1 | -90
Cc1c2cnccc2c(C)c2c1oc1ccccc12 | x | 2 | 11* | -1 | x
Cc1ccc(C(=O)COC(=O)c2cc(=O)[nH]c3ccccc23)cc1 | 2 | 0 | -4 | -1 | 7
CC(=O)c1ccc(NS(=O)(=O)c2cccc(C)c2)cc1 | 1.6 | 1 | 12* | -1 | 27
Cc1cn2nc(N)c3ccccc3c2n1 | 1.1 | 3 | 1 | -1 | 0
Cc1ccc(C2=NNC(=Nc3ccc(F)cc3)SC2)cc1 | 1.8 | 5.7* | 11* | -1 | 40
Cc1ccccc1-c1nnc2c3ccccc3c(C)nn12 | 1.2 | -2 | -1 | -1 | 4
CSc1nc2ccc(NC(=O)c3ccc(Cl)s3)cc2s1 | 1.5 | 0 | 2 | -1 | 138*
O=C(CCCCC(=O)Nc1c(I)cc(I)c(C(=O)O)c1I)Nc1c(I)cc(I)c(C(=O)O)c1I | x | 0 | -2 | 1.9* | x
O=C(Cc1cccs1)N/N=C/C=C\c1ccco1 | 1.5 | 0 | -1 | -1 | 21
c1ccc(-c2nnc3ccc(N4CCC5(CC4)OCCO5)nn23)cc1 | 3.6* | -3 | -4 | -2 | 10
C[C@H]1[C@@H](OC(=O)Nc2ccccc2F)CC[C@@]23CCCN2C(=O)CCC[C@@H]13 | x | -1 | -1 | -1 | x
COCCCNC(=O)c1cc2c(-c3cccc(OC)c3)nn(C)c2s1 | x | -2 | -1 | -1 | x
O=C(C1CCCN1S(=O)(=O)c1ccc(F)cc1)N1CCc2ccccc2C1 (centres undefined) | x | -2 | -4 | -1 | x
CC(=O)c1ccc(OCCn2c(SCC(=O)O)nc3ccccc32)cc1 | x | 6.4* | 9 | 0 | x
O=C(Nc1nc2c(Cl)ccc(Cl)c2s1)c1ccco1 | 1.5 | 5.6* | 1 | 0 | -8
SMILES | NF-kB neuron act | hcDAF12 agonist | hgDAF12 agonist | ssDAF-12 act | APP 5'UTR act
CC(SCC(=O)O)c1nc2ccccc2[nH]1 (centres undefined) | x | 0 | 3 | 1.0* | x
COc1cc(/C=N/N2CCOCC2)ccc1OCc1ccc(Cl)cc1 | 2.7 | 3 | 10 | -1 | 144*
Nn1c(SCC(=O)Nc2ccc(Br)cn2)nnc1-c1n[nH]c2c1CCC2 | x | -1 | 2 | -1 | x
CC(C)(C)C(=O)Nc1ccc(-c2cn3ccsc3n2)cc1 | 3.3* | 5.9* | 10 | 1 | 158*
COC(=O)c1[nH]c2ccc(Br)cc2c1NC(=O)CN1CCN(C2CCCCC2)CC1 | 4* | -1 | -3 | -1 | 8
CC(C)CNC(=O)OCc1cn(Cc2ccc(C(F)(F)F)cc2)nn1 | x | -1 | -2 | -1 | x
O=C(O)CSc1cccc[n+]1[O-] | 1 | -1 | -1 | -2 | -2
CC1(C)Cc2c(sc(NC(=O)Nc3ccccc3)c2C(N)=O)CO1 | x | 3 | 11* | 0 | x
O=C(COC(=O)c1ccccc1C(=O)c1ccc(Cl)cc1)NCc1ccccc1 | 0.85 | -2 | 2 | -1 | -5
CCCOc1ccc(-c2nc(CSCC(=O)NC3CC3)c(C)o2)cc1 | x | -2 | -1 | -2 | x
Cc1noc(C(=O)Nc2ccc(F)cc2F)c1Cl | x | 0 | 3 | 0 | x
Cc1ccc(S(=O)(=O)N2c3ccccc3C[C@H]2CCC(=O)c2ccccc2)cc1 | x | 2 | 1 | 0 | x
O=c1[nH]c(Nc2nc3ccccc3o2)nc2c1CCCC2 | 2 | 2 | 8 | -1 | 170*
Cc1ccc(OCC(=O)N2CCc3ccccc32)c([N+](=O)[O-])n1 | 1.2 | 0 | 11* | -2 | 13
Cn1c(=N)n(CC(=O)c2ccc(F)cc2)c2ccccc21 | x | 13* | 11* | 1.2* | x
CSCc1ccc(C(=O)OCc2nc3ccccc3s2)o1 | x | 6.2* | 12* | 0 | x
CCCCOc1ccc(/C=C/C(=O)NCCc2nc3ccccc3[nH]2)cc1 | 1 | -3 | -1 | -2 | 3
CCOC(=O)Cc1c(C)nc2cc(-c3ccc(C(C)(C)C)cc3)[nH]n2c1=O | 1.1 | 0 | 1 | -1 | 7
S=C(c1ccc(-c2ccccc2Cl)o1)N1CCOCC1 | 2.5 | x | x | x | 36
Cc1cc(O)c(NC(=O)c2ccc(Br)o2)cc1C | 1.4 | 5.8* | 13* | 2.1* | 52
C[C@H](O)[C@@H]1CN2CCc3c([nH]c4c(-c5ccccc5)cccc34)[C@@H]2C[C@@H]1N(C)C(=O)c1ccco1 | x | -3 | -3 | -1 | x
Cc1ccc2oc(-c3cccc(NC(=O)C4CCCO4)c3)nc2c1 (centres undefined) | 4* | 4 | 4 | 0 | 56
CCOC(=O)c1c(C)[nH]c(N=Nc2ccc(OC)cc2)c1C | x | 1 | 9 | -1 | x
c1ccc(-c2ccc(OCCCNC3CCCC3)cc2)cc1 | 0.7 | 0 | -1 | -1 | 0
COc1ccc(-c2csc(N3C(=N)SCC3=O)n2)cc1 | 4.9* | 6.4* | 13* | 0 | 74

Screening results as filed in PubChem BioAssay.
